# Measured values: the supplement of paper PMC6992640
# ± gives the standard deviation of the averaged measurements.
# Key:
# Assay in all cases: cell viability (% of vehicle); higher = less cytotoxic
# Details in all cases: 10 µM; 72 h
# [1] = tested on: HCI01 (cells of a triple-negative basal-like breast cancer xenograft)
# [2] = tested on: HCI03 (cells of an ER-positive luminal breast cancer xenograft)
# [3] = tested on: HCI09 (cells of a triple-negative luminal androgen receptor type breast cancer xenograft)
# [4] = tested on: HCI11 (cells of an ER-positive luminal breast cancer xenograft)
# [5] = tested on: HCI16 (cells of a triple-negative basal-like breast cancer xenograft)
# [6] = tested on: UCD52 (cells of a triple-negative basal-like breast cancer xenograft)
# [7] = tested on: WHIM2 (cells of a triple-negative basal-like breast cancer xenograft)
# [8] = tested on: WHIM30 (cells of a triple-negative basal-like breast cancer xenograft)
# [9] = tested on: HCI13 (cells of an ER-positive luminal breast cancer xenograft)
# 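Further: PDX cells carrying CMV promoter-driven luciferase, viability read as total photon flux per second by IVIS imaging following D-luciferin, vehicle control 0.1% DMSO.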
Compound,cell viability [1],cell viability [2],cell viability [3],cell viability [4],cell viability [5],cell viability [6],cell viability [7],cell viability [8],cell viability [9]
CO[C@@]1(NC(=O)[C@H](C(=O)[O-])c2ccc(O)cc2)C(=O)N2C(C(=O)[O-])=C(CSc3nnnn3C)CO[C@@H]21.[Na+].[Na+] [Moxalactam (sodium salt)],116 ± 30,120,108 ± 3.6,66.4,148,144 ± 7,92.8 ± 6.9,126 ± 2.9,–
Cc1onc(-c2ccccc2Cl)c1C(=O)NC1C(=O)N2C1SC(C)(C)C2C(=O)[O-].O.[Na+] (configuration not stated) [Cloxacillin Sodium],141 ± 32,176,161 ± 95,134,–,154 ± 38,132 ± 37,199 ± 20,191 ± 2.4
Nc1nnc(-c2cccc(Cl)c2Cl)c(N)n1 [Lamotrigine],95 ± 12,155,134 ± 32,89.9,128,112 ± 15,96.1 ± 13,175 ± 4.1,–
CCC1C(=O)N(C)c2cnc(Nc3ccc(C(=O)NC4CCC(N5CCN(CC6CC6)CC5)CC4)cc3OC)nc2N1C(C)C (configuration not stated) [BI6727 (Volasertib)],82.6 ± 50,85.1,26.4 ± 0.95,115,–,116 ± 4.4,43.5 ± 8.7,176.9 ± 1.6,84.6 ± 29
Cc1onc(-c2ccccc2)c1C(=O)NC1C(=O)N2C1SC(C)(C)C2C(=O)[O-].O.[Na+] (configuration not stated) [Oxacillin sodium monohydrate],114 ± 12,150,116 ± 24,110,127,105 ± 5,91 ± 13,168 ± 8.6,–
CCCCCC(O)C=CC1C(O)CC(=O)C1CCCCCCC(=O)O (configuration not stated) [Alprostadil],86.5 ± 76,124,145 ± 75,104,175,124 ± 2.3,147 ± 12,141 ± 4.9,–
O[C@@H]1CO[C@H]2[C@@H]1OC[C@@H]2O [Isosorbide],115 ± 23,147,103 ± 2.9,102,116,99.9 ± 3.7,107.6 ± 0.11,112 ± 15,–
C#CC1(O)CCC2C3CCC4=CC(=O)CCC4C3CCC21C (configuration not stated) [Norethindrone],91.4 ± 26,134,93.6 ± 6.6,97.8,128,93.3 ± 11,93.1 ± 21,–,–
CCCN(CCC)S(=O)(=O)c1ccc(C(=O)O)cc1 [Probenecid],102 ± 37,142,125 ± 6.3,94.6,145,113 ± 6.4,92.7 ± 6.9,155 ± 8.7,–
CC(C)(C#N)c1cc(Cn2cncn2)cc(C(C)(C)C#N)c1 [Anastrozole],160 ± 20,149,108 ± 23,120,120,111 ± 11,132 ± 22,124.2 ± 0.85,–
CC(C)c1cc(C(=O)N2Cc3ccc(CN4CCN(C)CC4)cc3C2)c(O)cc1O,116 ± 49,43.7,25.4 ± 3.1,124,109,77.1 ± 2.9,75.3 ± 3.1,176 ± 25,–
NS(=O)(=O)c1cc2c(cc1Cl)NCNS2(=O)=O [Hydrochlorothiazide],95 ± 30,106,134 ± 72,92.7,177,105 ± 3,101 ± 3.8,139 ± 11,–
CCN(CC)CC#CCOC(=O)C(O)(c1ccccc1)C1CCCCC1.Cl (configuration not stated) [Oxybutynin chloride],175 ± 51,170,139 ± 59,140,178,109 ± 10,166 ± 20,85.9 ± 14,–
CO[C@H]1C(=O)[C@]2(C)[C@@H](OC)C[C@H]3OC[C@@]3(OC(C)=O)[C@H]2[C@H](OC(=O)c2ccccc2)[C@]2(O)C[C@H](OC(=O)[C@H](O)[C@@H](NC(=O)OC(C)(C)C)c3ccccc3)C(C)=C1C2(C)C [Cabazitaxel],78.1 ± 51,113,66.2 ± 5.4,89.2,–,70.3 ± 4.9,72 ± 11,107 ± 4.8,106 ± 5.1
CCC(=O)OC1(C(=O)SCF)C(C)CC2C3CC(F)C4=CC(=O)C=CC4(C)C3(F)C(O)CC21C (configuration not stated) [Fluticasone propionate],76.7 ± 52,166,128 ± 33,133,–,128 ± 14,102 ± 44,–,–
CC1(C)O[C@@H]2C[C@H]3[C@@H]4C[C@H](F)C5=CC(=O)C=C[C@]5(C)[C@@]4(F)[C@@H](O)C[C@]3(C)[C@]2(C(=O)CO)O1 [Fluocinolone Acetonide],84 ± 59,154,132 ± 27,120,–,131 ± 17,109 ± 34,–,–
CCCC(=O)OC1(C(=O)COC(C)=O)CCC2C3CC(F)C4=CC(=O)C=CC4(C)C3(F)C(O)CC21C (configuration not stated) [Difluprednate],110 ± 13,137,134 ± 37,116,–,177 ± 21,128 ± 7.3,175 ± 11,–
CC1(C)O[C@@H]2C[C@H]3[C@@H]4CCC5=CC(=O)CC[C@]5(C)[C@@]4(F)[C@@H](O)C[C@]3(C)[C@]2(C(=O)CCl)O1 [Halcinonide],123 ± 21,144,146 ± 72,133,–,168 ± 24,105 ± 1.8,177 ± 4.2,–

Compound,cell viability [1],cell viability [2],cell viability [3],cell viability [4],cell viability [5],cell viability [6],cell viability [7],cell viability [8],cell viability [9]
NCCC(O)(P(=O)(O)O)P(=O)(O)O [Pamidronate],167 ± 8.5,112,56 ± 19,144,–,137 ± 19,–,143.9 ± 0.96,–
CCOC(=O)OC1(C(=O)OCCl)CCC2C3CCC4=CC(=O)C=CC4(C)C3C(O)CC21C (configuration not stated) [Loteprednol etabonate],90.8 ± 59,196,150 ± 70,123,–,158 ± 33,105 ± 11,198 ± 12,–
CC12C=CC(=O)C=C1CCC1C2C(O)CC2(C)C1CCC2(O)C(=O)CO (configuration not stated) [Prednisolone],135 ± 39,175,166 ± 82,132,–,173 ± 4.8,114 ± 2.7,–,–
O=C(O)CC(O)CC(O)C=Cc1c(C2CC2)nc2ccccc2c1-c1ccc(F)cc1 (configuration not stated) [Pitavastatin],119 ± 18,125,102 ± 19,–,171,74.9 ± 9.2,93.6 ± 47,92.2 ± 11,–
CC1(C)O[C@@H]2C[C@H]3[C@@H]4CCC5=CC(=O)C=C[C@]5(C)[C@@]4(F)[C@@H](O)C[C@]3(C)[C@]2(C(=O)CO)O1 [Triamcinolone Acetonide],147.2 ± 1.3,171,183 ± 20,111,–,198 ± 18,89.1 ± 12,–,–
C#CC1(O)CCC2C3CCC4=CC(=O)CCC4C3CCC21CC (configuration not stated) [Levonorgestrel],88.7 ± 25,127,100 ± 12,88.5,121,83.6 ± 6.9,91.5 ± 9.7,155 ± 2.3,–
C[C@@H]1C[C@H]2[C@H]3CCC4=CC(=O)C=C[C@]4(C)[C@@]3(F)[C@@H](O)C[C@]2(C)[C@@]1(O)C(=O)CO [Dexamethasone (DHAP)],128 ± 28,138,148 ± 54,114,180,168.4 ± 1.4,83.4 ± 20,189 ± 29,–
Cc1ccc(C)c(OCCCC(C)(C)C(=O)O)c1 [Gemfibrozil],99.9 ± 25,118,131 ± 54,112,–,124 ± 17,98.3 ± 12,–,–
CC(=O)OCC(=O)[C@@]12N=C(C)O[C@@H]1C[C@H]1[C@@H]3CCC4=CC(=O)C=C[C@]4(C)[C@H]3[C@@H](O)C[C@@]12C [Deflazacort],107 ± 38,141,137 ± 32,133,–,–,119 ± 14,145 ± 3.2,–
COCCCOc1ccnc(C[S+]([O-])c2nc3ccccc3[nH]2)c1C (configuration not stated) [Rabeprazole sodium],167 ± 75,197,82.4 ± 28,115,–,178 ± 5.8,135 ± 15,–,–
CC12C=CC(=O)C=C1CCC1C3CC(O)C(O)(C(=O)CO)C3(C)CC(O)C12F (configuration not stated) [Triamcinolone],117 ± 18,176,112.2 ± 0.86,130,–,121 ± 8.9,121 ± 18,185 ± 5.1,–
CC12CCC(=O)C=C1CCC1C2C(O)CC2(C)C1CCC2(O)C(=O)CO (configuration not stated) [Hydrocortisone],103 ± 13,126,132 ± 57,113,–,124 ± 4.5,95.6 ± 4.8,198 ± 13,–
CC(=O)OC1(C(C)=O)CCC2C3C=C(C)C4=CC(=O)CCC4(C)C3CCC21C (configuration not stated) [Megestrol Acetate],112 ± 6.4,121,106 ± 10,91.8,102,103 ± 16,93.7 ± 14,127.9 ± 0.7,–
CC1(C)O[C@@H]2C[C@H]3[C@@H]4CCC5=CC(=O)C=C[C@]5(C)[C@H]4[C@@H](O)C[C@]3(C)[C@]2(C(=O)CO)O1 [Desonide],84.8 ± 63,176,117 ± 43,125,–,144 ± 8.6,96.1 ± 15,127 ± 17,–
CC1CC2C3CCC4=CC(=O)C=CC4(C)C3(F)C(O)CC2(C)C1(O)C(=O)CO (configuration not stated) [Betamethasone],130 ± 41,177,145 ± 32,175,–,183 ± 2.4,130 ± 27,184 ± 37,–
CC(=O)OCC(=O)C1(O)C(C)CC2C3CCC4=CC(=O)C=CC4(C)C3(F)C(O)CC21C (configuration not stated) [Dexamethasone acetate],114 ± 33,160,131 ± 45,138,–,149 ± 10,119 ± 43,149 ± 22,–
O=c1c(-n2ccnn2)c[nH]n1-c1cc(N2CCOCC2)ncn1 [Molidustat (BAY85-3934)],142 ± 4.8,121,27.2 ± 1.8,121,–,163 ± 3.5,104 ± 7.3,–,–
